Assay results from the supplement of paper PMC6555819.

Columns and labels:
Assay in all cases: PBM binding z-score (relative to random genomic background probes); higher = stronger binding; sequences stand for … in GC…GCGATTGACAGCGTAGAATGAAGG
[1] = system: FXR:RXRa (NR concentration 270 nM, RXRa partner concentration 90 nM)
Outline: (§1)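 Binding buffer was PBS pH 7.4 with 2% milk, 0.02% Triton X-100, 1 mM DTT, 0.2 mg/mL BSA and 0.4 mg/ml salmon testes DNA. In it, ligand-free nuclear receptor dimers were incubated 1 h on custom Agilent 4×180K protein-binding microarrays carrying double-stranded probes. Antibodies against each partner (one per run) detected binding, and z-scores were calculated against random background probes after regression normalization of scanned fluorescence.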

[2] = system: LXRa:RXRa (NR concentration 270 nM, RXRa partner concentration 90 nM)
Outline: as §1

[3] = system: LXRa homodimer (NR concentration 270 nM)
Outline: as §1

[4] = system: LXRb:RXRa (NR concentration 270 nM, RXRa partner concentration 90 nM)
Outline: as §1

[5] = system: LXRb homodimer (NR concentration 270 nM)
Outline: as §1

[6] = system: PPARa:RXRa (NR concentration 270 nM, RXRa partner concentration 90 nM)
Outline: as §1

[7] = system: PPARg:RXRa (NR concentration 180 nM, RXRa partner concentration 90 nM)
Outline: as §1

[8] = system: PPARg:RXRa 270nM:90nM, anti-RXR (NR concentration 270 nM, RXRa partner concentration 90 nM)
Outline: as §1

[9] = system: PPARg:RXRa 30nM:10nM, anti-RXR (NR concentration 30 nM, RXRa partner concentration 10 nM)
Outline: as §1

[10] = system: PPARg:RXRa 90nM:30nM, anti-RXR (NR concentration 90 nM, RXRa partner concentration 30 nM)
Outline: as §1

[11] = system: PPARg:RXRa DBDmut IVT, anti-RXR (DBD mutation: RXRa K156A/R161A, NR concentration 270 nM, RXRa partner concentration 90 nM)
Outline: as §1

[12] = system: PPARg:RXRa IVT, anti-PPARg (NR concentration 270 nM, RXRa partner concentration 90 nM)
Outline: as §1

[13] = system: PPARg DBDmut:RXRa IVT, anti-PPARg (DBD mutation: PPARg1 K132A/R137A, NR concentration 270 nM, RXRa partner concentration 90 nM)
Outline: as §1

[14] = system: PPARg DBDmut IVT, anti-PPARg (DBD mutation: PPARg1 K132A/R137A, NR concentration 270 nM)
Outline: as §1

[15] = system: PPARg homodimer (NR concentration 180 nM)
Outline: as §1

[16] = system: PXR:RXRa (NR concentration 270 nM, RXRa partner concentration 90 nM)
Outline: as §1

[17] = system: PXR homodimer (NR concentration 270 nM)
Outline: as §1

[18] = system: RARa:RXR (NR concentration 270 nM, RXRa partner concentration 90 nM)
Outline: as §1

[19] = system: RARa homodimer (NR concentration 270 nM)
Outline: as §1

[20] = system: RARb:RXRa (NR concentration 270 nM, RXRa partner concentration 90 nM)
Outline: as §1

| Sequence | PBM binding z-score [1] | PBM binding z-score [2] | PBM binding z-score [3] | PBM binding z-score [4] | PBM binding z-score [5] | PBM binding z-score [6] | PBM binding z-score [7] | PBM binding z-score [8] | PBM binding z-score [9] | PBM binding z-score [10] | PBM binding z-score [11] | PBM binding z-score [12] | PBM binding z-score [13] | PBM binding z-score [14] | PBM binding z-score [15] | PBM binding z-score [16] | PBM binding z-score [17] | PBM binding z-score [18] | PBM binding z-score [19] | PBM binding z-score [20] |
| --- | --- | --- | --- | --- | --- | --- | --- | --- | --- | --- | --- | --- | --- | --- | --- | --- | --- | --- | --- | --- |
| CGTCAAAGTTGAACTAAGGTAACGTAAAGCACGC | 2.71 | 3.29 | 3.88 | 1.57 | 0.134 | 2.26 | 1.45 | 2.65 | 0.653 | 2.03 | 0.422 | 1.2 | 1.41 | 0.838 | 0.99 | 2.35 | 0.717 | 2.08 | 0.0339 | 2.17 |
| TCATATAGGTAAAAGGTGAAGGTCGGTGTGGTAA | 1.92 | 1.85 | 0.375 | 2.08 | 0.359 | 5.23 | 9.08 | 8.43 | 8.12 | 8.44 | 5.58 | 5.14 | 1.14 | 0.439 | 1.92 | 2.15 | 1.34 | 3.07 | 1.51 | 2.28 |
| TGAAGGAGGTTATAAGATCAGGGAACGTTGCAAA | 0.559 | 0.855 | -0.0635 | 0.774 | -0.481 | 2.16 | 0.845 | 1.42 | 0.992 | 1.16 | -0.131 | 0.876 | 0.728 | 0.392 | 0.374 | 0.292 | 0.19 | 0.993 | 0.904 | 0.905 |
| CAAACTAGGTCAAGGTCAACGTCGGTTTGTGCCA | 6.57 | 5.33 | 3.32 | 4.35 | 0.922 | 6.21 | 9.59 | 8.11 | 6.56 | 8.58 | 8.4 | 8.81 | 6.29 | 2.23 | 4.73 | 5.27 | 1.97 | 5.42 | 2.12 | 5.36 |
| ATATGTAAGTTACATCCGGGTCATTCAGGCTATG | 1.87 | 2.38 | 0.923 | 2.19 | 0.757 | 2.83 | 1.41 | 1.44 | 0.868 | 1.01 | 1.5 | 2.35 | 1.58 | 1.58 | 1.11 | 3.02 | 2.6 | 2.96 | 0.872 | 1.72 |
| AATACAGGGACACTAGGCCAGAGTAGGTACGAAT | -0.211 | -0.375 | -0.0605 | -0.483 | -0.0261 | -0.00279 | 0.846 | 0.394 | 0.113 | 0.294 | 0.603 | 1.52 | 0.579 | 0.0521 | -0.62 | -0.635 | 0.0323 | -0.555 | -0.036 | 0.688 |
| ACTAGCGGGCCAAGTTTGGGTCACTCAAACAAAG | 0.106 | -0.183 | -0.598 | 0.723 | -0.855 | 1.5 | -0.111 | 0.168 | -0.66 | 0.126 | 0.418 | 0.997 | -0.878 | -0.789 | 0.424 | 0.722 | -0.623 | 1.51 | -1.37 | 1.64 |
| AGAATGAGGTTACCAAAGATCAGGTAAACGCTTG | 1.72 | 5.99 | -0.313 | 3.44 | -0.454 | 3.43 | 2.76 | 2.77 | 1.12 | 1.9 | 3.32 | 3.43 | 0.874 | 0.666 | 0.758 | 1.64 | -0.0452 | 2.29 | 0.183 | 2.09 |
| GCGACGGGGGCATCAGCAGGTTACCATAACTTAA | 2.95 | 3.18 | 0.557 | 5.21 | 8.02 | 4.19 | 2.48 | 3.35 | 1.55 | 2.59 | 1.76 | 4.14 | 7.32 | 9.29 | 1.83 | 3.29 | 0.826 | 3.42 | -0.447 | 3.16 |
| ATCTCTAGGTAAAGATAGTTCATTGAATGCAAAT | 0.585 | 5.32 | 1.71 | 1.59 | 0.747 | 1.36 | 1.11 | 0.714 | 0.293 | 0.846 | 1.7 | 1.76 | 1.3 | 1.29 | 0.829 | 2.33 | 1.98 | 1.25 | 1.34 | 1.06 |
| ATATGTAGGTTAAGGTTCATTCAGGTTGGTTCGC | 3.46 | 3.69 | 3.61 | 3.2 | 0.826 | 5.83 | 10.6 | 9.42 | 8.81 | 10.9 | 7.08 | 7.48 | 4.12 | 3.24 | 3.29 | 4.08 | 5.13 | 3.48 | 1.87 | 2.21 |
| CTCGAAAGGTCGTGCTCAGGTGAGTATCCCAAAC | 4.79 | 3.79 | 0.264 | 3.34 | 0.35 | 4.61 | 2.17 | 3.89 | 0.803 | 2.2 | 0.866 | 1.8 | 0.243 | -0.461 | 1.25 | 3.1 | 0.327 | 3.67 | -0.0794 | 3.83 |
| CCTTACGGGTCACCAGGTTATAGCACGACGAGCG | 5.57 | 4.07 | 0.342 | 3.43 | 0.0793 | 5.41 | 6.15 | 6.21 | 2.59 | 4.99 | 3.46 | 5.18 | 0.0764 | -0.404 | 2.34 | 3.72 | -0.0319 | 4.62 | 1.27 | 4.27 |
| ACTTACGGGTCGACGAGGTTATAGCACGCGTATA | 1.82 | 1.97 | 0.124 | 1.94 | 0.314 | 2.97 | 1.52 | 1.22 | 0.608 | 0.729 | 0.585 | 1.14 | 0.084 | 0.394 | 0.944 | 2.68 | 0.798 | 2.75 | -0.198 | 1.82 |
| TTACCAAGGTGTGCTGAGGTCGTTGATCCAACTC | 0.714 | 0.293 | -0.284 | 0.587 | -0.354 | 0.88 | -0.381 | 0.606 | -0.307 | 0.00377 | -0.56 | 0.137 | -0.549 | -0.745 | 0.0378 | 2.18 | 0.694 | 1.18 | -0.699 | 0.629 |
